Compound activity as filed in PubChem.
Shown is part of a subset that was picked to be rich in hits.
PI5P4Ka inh: PI5P4K alpha (human) kinase inhibition; P48426; PI5P4Kalpha enzyme, ADP-Glo luminescence, 60 min; active compounds read low; max response, %; 1.2% of 330,000 active; AID 652105; active means max response of -50% or lower; inconclusive means between -30% and -50%; inactive means -30% or higher; further: value at the top dose of about 77 µM
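Enzyme plus substrate dispensed, test compounds pinned in, then ATP (5 microM final) added. After 60 min at RT, ADP-Glo reagent 1 for 45 min and reagent 2 for 30 min preceded luminescence imaging.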
PI4K2A block: blocks human PI4K2A kinase activity; Q9BTU6; purified PI4K2A, ADP-Glo luminescence, 1 h; active compounds read low; activity change, negative = inhibition, % at 76.9 µM; 0.13% of 420,000 active; AID 1346378; in the data active means activity change below about -50%; inconclusive means mostly about -30% to -49%;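 further: -100% = wells without enzyme as full effect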
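ADP-Glo luminescence measured ADP generated by PI4K2A enzyme (4 ug/mL before mixing) with 1.2 mM PI substrate (pre-mix) and 300 microM ATP (pre-mix). Tris pH7.5 buffer with MgCl2, Triton X-100; 1 h reaction at ambient temperature.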
PGK inhibitor: inhibitors of T. brucei phosphoglycerate kinase; AID 602233; P07378; 0.043% of 380,000 active; PGK/GAPDH coupled, Kinase-Glo luminescence, 60 min; Potency, µM (series often up to 57.5 µM), for inactives: at the top dose activity change, negative = inhibition, usual class: inhibitors; active means well fitted inhibition curve with a large enough effect; inconclusive means small, poorly fitted or top-dose-only effect; inactive means no such curve, though single readings can be large or run the other way; further: potency means the concentration at half of the fitted maximal effect; nearly all actives have a fitted effect of over 60% in size
Target sequence (P07378 whole entry, looked up): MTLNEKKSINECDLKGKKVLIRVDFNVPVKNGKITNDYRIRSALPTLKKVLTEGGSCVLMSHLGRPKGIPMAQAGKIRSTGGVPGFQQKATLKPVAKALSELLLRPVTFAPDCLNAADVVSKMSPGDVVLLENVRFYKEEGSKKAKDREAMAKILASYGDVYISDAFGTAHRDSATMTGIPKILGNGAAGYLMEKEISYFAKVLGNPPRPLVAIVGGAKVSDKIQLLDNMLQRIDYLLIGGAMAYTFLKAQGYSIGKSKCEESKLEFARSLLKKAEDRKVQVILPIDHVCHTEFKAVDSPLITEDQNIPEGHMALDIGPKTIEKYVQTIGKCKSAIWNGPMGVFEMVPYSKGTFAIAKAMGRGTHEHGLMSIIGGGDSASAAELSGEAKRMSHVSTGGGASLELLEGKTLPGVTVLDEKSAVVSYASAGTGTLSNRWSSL
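Luminescent ATP detection (Kinase-Glo Plus) follows a 60-minute room-temperature incubation, with wells lacking PGK as controls. Buffer: 100 mM TEA (pH 7.6), 5 mM MgCl2, 0.01% Tween-20. Coupling enzyme GAPDH (100 nM final) supplies unstable 1,3-BPG in-well.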
Pin1 inhibitor: human Pin1 inhibition. Q13526. Pin1 FP peptide displacement, HiFluor488, 10 min. Potency, µM (highest dose often 115 µM), for the others: top-dose activity, negative = inhibition, most hits filed as inhibitors. 0.009% of 390,000 active; active means well fitted inhibition curve with a large enough effect in the polarisation, with a control signal flat, not every such curve was filed as active; inconclusive means small, poorly fitted or top-dose-only effect, or effect the other way, or a change in a side signal; inactive means no such curve, though single readings can be large or run the other way; the % refers to the polarisation; further: potency means the concentration at half of the fitted maximal effect
Target sequence (Q13526 whole entry, looked up): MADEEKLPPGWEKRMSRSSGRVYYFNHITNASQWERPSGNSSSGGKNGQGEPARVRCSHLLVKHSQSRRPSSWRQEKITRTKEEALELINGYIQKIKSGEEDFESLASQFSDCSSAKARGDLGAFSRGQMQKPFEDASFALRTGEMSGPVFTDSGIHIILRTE
The depositor's hits bear a star; i = inactive; ? = inconclusive; . = no result shown. Unless noted, on the % scale 0 is the no-effect control and ±100 the full control effect.

SMILES	PI5P4Ka inh	PI4K2A block	PGK inhibitor	Pin1 inhibitor
CN(C)CCN1CCN(c2cccc(Cl)c2)C1=O	.	-1.7	.	.
CCCN(CCC)Cc1c(C(=O)N/N=C/c2c[nH]c3ccccc23)nnn1-c1nonc1N	-63.3*	-3.8	-5.6%	5.8%
Cc1ccc(NC(=S)NC(=O)/C=C/c2ccco2)c(O)c1	-53.8*	-0.9	i	-4.0%
Cc1ccc(N2C(=O)N3[C@H](c4ccc(F)cc4)[C@@H]4C(=O)N(C5CCCCC5)C(=O)[C@@H]4[C@]3(C)C2=O)cc1	-65.5*	-5.3	i	6.9%
COc1ccc(Cc2nnc(NC(=O)Cc3cccs3)s2)cc1OC	-92.0*	-11.6	?	?
O=C1CSC(=S)N1/N=C/C=C/c1ccccc1	-63.0*	-12.2	i	3.8%
COc1cccc(/C=C/C(=O)OCC(=O)NCc2ccco2)c1	-53.2*	-10.0	-2.3%	?
O=C(CN1C(=O)/C(=C\c2ccco2)SC1=S)Nc1ccc(O)cc1C(=O)O	-62.0*	-8.5	?	-2.4%
O=C(Cc1cccs1)N/N=C/C=C/c1ccco1	-58.2*	-14.6	-3.5%	-17.1%
O=C(O)/C=C/c1cc(F)c(S(=O)(=O)N2CCN(S(=O)(=O)c3ccc4c(c3)OCCO4)CC2)cc1F	.	.	.	2.7%
CC(=O)Nc1nc(=S)ss1	-57.9*	2.9	-1.9%	0.2%
COc1ccc(NS(=O)(=O)c2ccccc2)cc1NS(=O)(=O)c1ccccc1	.	.	.	-8.7%
COc1cccc(OC)c1-c1nn2c(-c3cc(-c4ccccc4)n[nH]3)nnc2s1	-65.8*	3.7	-12.4%	?
Cc1ccc(C(=O)CSc2nnc(-c3ccco3)n2C)cc1	-56.3*	-0.6	i	-0.9%
COc1ccc(C2c3c(ncn(Cc4ccccc4)c3=N)Oc3ccc4ccccc4c32)cc1OC (centres undefined)	.	.	.	65.8%
CCCCCOc1ccccc1/C(=C\SC)n1ccnc1	.	3.2	.	.
Oc1ccc(-c2csc(Nc3ccccn3)n2)cc1O	?	-7.2	-10.0%	-1.0%
NC(=O)NC1N=C([O][Al])NC1=O (centres undefined)	.	2.1	.	.
O=C(Nc1nc(-c2cccs2)cs1)C1CC(=O)N(c2ccc3c(c2)OCCO3)C1 (centres undefined)	.	.	.	13.1%
Cc1ccc(-c2csc(NC(=O)c3cccc(C)c3)c2C(=O)O)cc1	?	17.3	5.1%	1.8%
O=C1NC(=S)S/C1=C\c1ccc2ccccc2c1	-62.3*	0.6	4.0%	11.7%
COC(=O)C1=C(C)N(CCCC(=O)O)C(=O)NC1c1ccc(-c2ccccc2)cc1 (centres undefined)	-74.7*	-3.2	-11.9%	-7.8%
O=C(Nc1ccccc1C(=O)O)c1ccc(CN2C(=O)c3ccccc3C2=O)cc1	-53.4*	3.3	-2.1%	4.7%
C=CCNc1nc(-c2ccc(O)c(C(N)=O)c2)cs1	-57.8*	-11.5	-7.2%	-2.4%
C=CC[C@@H](CC(=O)NCCO)C(=O)NC[C@H](OC(=O)[C@@H](CC=C)Cc1ccc(F)cc1)c1ccccc1	6.4	-51.5*	i	-1.5%
SMILES	PI5P4Ka inh	PI4K2A block	PGK inhibitor	Pin1 inhibitor
O=S(=O)(c1ccccc1)N1N=C(c2ccccc2)CC1c1ccccc1 (centres undefined)	-10.6	1.5	-7.9%	12.5%
N/C(=N\OC(=O)c1cccc([N+](=O)[O-])c1)c1ccccn1	-7.2	1.7	-2.6%	-2.6%
CNC(=O)CN(CCN(CCN(CC(=O)[O-])CC(=O)NC)CC(=O)[O-])CC(=O)[O-].O.[Gd+3]	.	4.0	.	.
C=C1C[C@@]23CC[C@H]4[C@@](C)(CCC[C@@]4(C)C(=O)OC4OC(CO)C(O)C(O)C4O)[C@@H]2CC[C@]1(OC1OC(CO)C(O)C(O)C1OC1OC(CO)C(O)C(O)C1O)C3 (some centres undefined)	.	2.7	.	.
Cc1ccc(-c2cnc(N3CCC(C(N)=O)CC3)s2)cc1	.	.	.	5.8%
CCOc1ccccc1NC(=O)N1CCc2cc(S(=O)(=O)N3CCC(C)CC3)ccc21	.	-5.0	.	0.9%
CCCCCCCCCCCCCCCC[N+](C)(C)CCl	-53.5*	-1.4	i	5.8%
Cc1c(C(=O)O)sc2nc(SCC(=O)Nc3ccc(S(=O)(=O)NCCCC(=O)O)cc3)[nH]c(=O)c12	-69.9*	-3.4	.	1.1%
CCOC(=O)c1c(NC(=O)c2cc3nc(-c4ccc(OC)cc4)cc(C(F)(F)F)n3n2)sc2c1CCC(C)C2 (centres undefined)	.	8.4	0.7%	-8.2%
CCN(c1ccc(OC)cc1)S(=O)(=O)c1c(C(=O)N2CCCCCC2)c(C)n(C)c1C	.	-1.0	-7.7%	-7.4%
c1ccc(Cn2c(SCc3nc4ccccc4s3)nnc2-c2ccco2)cc1	-73.5*	?	-8.9%	-14.9%
COc1cccc(C2C(C(=O)c3cc4ccccc4o3)=C(O)C(=O)N2c2cc(C)on2)c1 (centres undefined)	-3.4	3.8	6.0%	-0.7%
O=C(NC1CCCCC1)C(C1CC1)n1c(=O)c(-c2ccco2)nc2ccccc21 (centres undefined)	?	-7.7	.	.
CC(=O)Nc1ccc(C2=NNC(=Nc3cccc(S(=O)(=O)N(C)C)c3)SC2)cc1	-71.0*	-27.9	.	-2.8%
O=C1NC(=O)/C(=C\c2ccc(Cl)nc2)S1	?	-5.0	.	-3.5%
Cc1cc(N2C(=O)C(O)=C(C(=O)c3cc4ccccc4o3)C2c2ccc(Cl)cc2)no1 (centres undefined)	-72.4*	1.0	i	-0.3%
CN1CCc2cccc3c2[C@@H]1Cc1ccc(O)c(O)c1-3	-61.2*	-10.2	-8.3%	-9.8%
Cc1ccc(NC(=O)CN2C(=O)N/C(=C/c3ccccc3OCc3cccc(C(=O)O)c3)C2=O)cc1	-29.5	-19.8	22.4µM*	.
CCCCCC(=O)Nc1cc(S(=O)(=O)O)cc2cc(S(=O)(=O)O)cc(O)c12	-86.1*	-59.1*	1.12µM*	?
COc1cc(N=Nc2ccccc2C(=O)O)ccc1O	-12.7	-10.2	-6.4%	44.0%
Cc1nnc(C)n1/N=C/c1cc(Br)cc(Br)c1O	-50.2*	-9.7	-7.2%	?
COc1cccc(N=C2NC(=O)/C(=C/c3cc([N+](=O)[O-])ccc3O)S2)c1	-76.2*	4.7	?	?
CC(=O)c1ccc(NC(=O)CN2C(=O)CCc3cc(S(=O)(=O)N4CCC(C)CC4)ccc32)cc1	.	-9.0	25.1µM*	-1.6%
CCCC(=O)Nc1ccc(O)c(C(C)=O)c1	.	-1.1	.	.
C/C=C/C=C/C(=O)N1CC2(CC(c3cccc(NC(=O)/C=C/C)c3)=NO2)C[C@@H]1C(N)=O (some centres undefined)	-50.5*	-10.6	-6.1%	?
SMILES	PI5P4Ka inh	PI4K2A block	PGK inhibitor	Pin1 inhibitor
O=c1[nH]c2ccc(S(=O)(=O)N3CCN(S(=O)(=O)c4ccc5c(c4)OCCO5)CC3)cc2[nH]c1=O	.	.	.	1.1%
COc1ccc2cc(C3CC=C(COC(C)=O)CN3S(=O)(=O)c3ccccc3[N+](=O)[O-])n(C(=O)OC(C)(C)C)c2c1 (centres undefined)	-6.6	-3.7	.	.
NC(=S)NNc1c(F)c(F)c(F)c(F)c1F	-54.1*	-4.8	-16.6%	-7.2%
O=C(Nc1ncnc2nc[nH]c12)c1ccccc1	.	.	.	-4.9%
Oc1c(Br)cc(Br)cc1C=Nc1ccc2[nH]ncc2c1	-51.3*	-16.0	-9.5%	?
CCC1=NN2C(=N)/C(=C\c3ccc(OCc4cc(=O)n5nc(CC)sc5n4)c(OC)c3)C(=O)N=C2S1	-71.1*	-6.3	-16.2%	?
COc1cc(NS(=O)(=O)c2ccc(NC(=S)NC(=O)/C=C/c3ccco3)cc2)ncn1	-56.5*	-6.8	20µM*	?
C/C(=C\C(=O)c1cccnc1)Nc1ccc(O)cc1	.	-60.7*	i	-3.4%
